Source: PubChem (The Scripps Research Institute Molecular Screening Center)
In the library only some 4.1% were active in any assay of this set; here they are far more common.
DAX1 inh-1: DAX1 (NR0B1) inhibition, primary screen | HEK293T StAR-luciferase reporter, SF-1/DAX-1 repression relief | inhibition, % at 6.8 µM | actives 1.1% (n = 370,000);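 active means inhibition above the mean over all tested compounds plus 3 SD, cut at about 3.6% in these data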;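 further: 0% = DAX-1 cells with DMSO and 100% = cells lacking DAX-1 with DMSO; higher inhibition means more luminescence from relief of DAX-1 repression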
hgDAF-12 ag: hgDAF-12 agonism, primary luciferase screen | AID 687014 | activation, % at 6.8 µM | actives 1.8% (n = 370,000) | HEK293 GAL4-hgDAF12 UAS-luciferase reporter, agonist luminescence; normalized to butyrate control;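 active means activation above a cutoff set at the mean of all screened compounds plus 3 SD, cut at about 10% in these data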;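 further: 0% = DMSO wells and 100% = sodium butyrate wells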
hcDAF12 agonist: H. contortus DAF-12 activation, primary screen. HEK293 hcDAF-12 lit1-tk-luc reporter, luminescence; 0% DMSO, 100% Δ7-dafachronic acid. activation, % at 6.8 µM. actives 1.4% (n = 370,000);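 active means activation above the mean of all tested compounds plus 3 SD, cut at about 5.5% in these data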;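 further: 100% = response to 3 µM Δ7-dafachronic acid high control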
DAX1 inh-2: NR0B1 (DAX1) inhibition; HEK293 Gal4-DAX1 luciferase reporter, luminescence; P51843; actives 0.99% (n = 340,000); inhibition, % at 6.75 µM; AID 504766;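 active means inhibition above the mean over all tested compounds plus 3 SD, cut at about 4.2% in these data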;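 further: 0% = DAX1-transfected cells with DMSO and 100% = empty-vector control cells with DMSO; inhibition shows as a rise in luminescence from relieved DAX1 repression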
Target sequence (P51843 207-470 limits assumed): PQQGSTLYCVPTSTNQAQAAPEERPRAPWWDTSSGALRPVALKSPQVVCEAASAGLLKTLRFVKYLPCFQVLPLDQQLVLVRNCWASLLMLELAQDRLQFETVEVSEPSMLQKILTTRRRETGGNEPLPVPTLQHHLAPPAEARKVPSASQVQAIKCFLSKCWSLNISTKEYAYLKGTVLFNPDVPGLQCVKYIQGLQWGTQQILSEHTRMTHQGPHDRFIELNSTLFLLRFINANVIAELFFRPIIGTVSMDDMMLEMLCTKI
ssDAF12 agonist: activators of S. stercoralis DAF-12 nuclear receptor | HEK293 ssDAF-12/GRIP1 lit1-tk-luc reporter, luminescence; % of 3 µM dafachronic acid response | activation, % at 6.8 µM | actives 1% (n = 370,000) | AID 652126;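 active means activation above the mean over all tested compounds plus 3 SD, cut at about 0.9% in these data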;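 further: 0% = DMSO-only wells and 100% = 3 µM delta7-dafachronic acid wells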
DAX1 conf: NR0B1 (human) inhibition, confirmation | shares compounds with DAX1 inh-1 | HEK293T StAR-promoter luciferase reporter, SF-1/DAX-1 repression | inhibition, % at 6.8 µM | actives 87% (n = 2,400) | AID 652134;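 active means inhibition above the average of every tested compound plus 3 SD, cut at about 3.8% in these data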;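 further: 0% = DAX-1 cells with DMSO and 100% = no DAX-1 control cells with DMSO; active compounds raise luminescence by relieving repression of the StAR reporter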
SF1 mutant ctr: nonselective inhibitor or artifact in SF-1 mutant DAX1 counter-screen; shares compounds with DAX1 inh-1; HEK293 StAR-luciferase, SF-1 AF2 mutant, luminescence; inhibition, % at 6.8 µM; actives 78% (n = 2,400);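 active means inhibition above the mean of all tested compounds plus 3 SD, cut at about 3% in these data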;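 further: 0% = DAX-1 transfected cells with DMSO and 100% = cells without DAX-1 with DMSO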
* marks the source's active call; other numbers are inactive results.

How did CCSc1nnc(NC(=O)C2CCCCC2C(=O)O)s1 (stereo not drawn) do in these assays?
DAX1 inh-1: 0; hgDAF-12 ag: -2; hcDAF12 agonist: 0; DAX1 inh-2: -1; ssDAF12 agonist: -1

What do the screens show for `CN(C)CCCNC(=O)C[C@H]1C[C@H](C(=O)N2CCOCC2)[C@@]2(CCC3CCCC3)c3[nH]c4cc(-c5ccco5)ccc4c3CCN2C1=O`?
DAX1 inh-1: 0; hgDAF-12 ag: 1; hcDAF12 agonist: -1; DAX1 inh-2: 0; ssDAF12 agonist: -1

What do the screens show for `O=C(NC(=S)NN1CCOCC1)c1cc(Br)ccc1Cl`?
DAX1 inh-1: 5.2*; hgDAF-12 ag: 0; hcDAF12 agonist: 1; DAX1 inh-2: 0; ssDAF12 agonist: -1; DAX1 conf: 0; SF1 mutant ctr: 0

How did O=C(Nc1ccc(CSc2ccccc2)cc1)c1ccco1 do in these assays?
DAX1 inh-1: 5.5*; hgDAF-12 ag: 13*; hcDAF12 agonist: 3; DAX1 inh-2: 2; ssDAF12 agonist: 0; DAX1 conf: 8.4*; SF1 mutant ctr: 5.5*

What do the screens show for `CN(C)c1ccc(/C=N/NC(=O)c2ccccc2Cl)cc1`?
DAX1 inh-1: -2; hgDAF-12 ag: 5; hcDAF12 agonist: 1; DAX1 inh-2: -1; ssDAF12 agonist: -1

What do the screens show for `CNc1nc(-c2ccc3c(c2)CCN3C(=O)c2cccc(F)c2)cs1`?
DAX1 inh-1: -1; hgDAF-12 ag: 11*; hcDAF12 agonist: 0; DAX1 inh-2: 0; ssDAF12 agonist: -1

Results for CCCCc1c(-c2ccccc2OC)ncn1Cc1ccc(Br)cc1 ?
DAX1 inh-1: 0; hgDAF-12 ag: -3; hcDAF12 agonist: -2; ssDAF12 agonist: -1

What do the screens show for `Cc1ccc(S(=O)(=O)N(Cc2ccccc2F)C(=O)N2CCN(C)CC2)cc1`?
DAX1 inh-1: 5.0*; hgDAF-12 ag: 1; hcDAF12 agonist: 0; DAX1 inh-2: 1; ssDAF12 agonist: -1; DAX1 conf: 2; SF1 mutant ctr: 1

What do the screens show for `Clc1cccc(-c2cc3nc4c(c(NCc5ccco5)n3n2)CCCC4)c1`?
DAX1 inh-1: 4.5*; hgDAF-12 ag: 8; hcDAF12 agonist: 2; DAX1 inh-2: 1; ssDAF12 agonist: -1; DAX1 conf: 12*; SF1 mutant ctr: 4.8*

Results for Cc1ccc(C2=NN(C(=O)CCC(=O)O)C(c3ccc4c(c3)OCO4)C2)cc1 (stereo not drawn) ?
DAX1 inh-1: 0; hgDAF-12 ag: 0; hcDAF12 agonist: 1; DAX1 inh-2: 1; ssDAF12 agonist: -1

What do the screens show for `Cc1cc(C)n2nc(C(=O)Nc3ccc4c(c3)OCCO4)nc2n1`?
DAX1 inh-1: 6.0*; hgDAF-12 ag: 8; hcDAF12 agonist: 2; DAX1 inh-2: 0; ssDAF12 agonist: -1; DAX1 conf: 5.6*; SF1 mutant ctr: 3

How did Cc1ccc2nc(-c3ccc(F)cc3)c(Cc3cccc(F)c3)n2c1 do in these assays?
DAX1 inh-1: 4.8*; hgDAF-12 ag: 11*; hcDAF12 agonist: 4; ssDAF12 agonist: 0; DAX1 conf: 4.1*; SF1 mutant ctr: 4.6*

Results for COc1ccc(OCc2cc(C(=O)N3CCSCC3)no2)c(Cl)c1 ?
DAX1 inh-1: 3.9*; hgDAF-12 ag: 10; hcDAF12 agonist: 3; DAX1 inh-2: 1; ssDAF12 agonist: 0

Results for CC(Cc1ccccc1)Nc1ncnc2c1ncn2C1OC(CO)C(O)C1O (stereo not drawn) ?
DAX1 inh-1: 1; hgDAF-12 ag: -4; hcDAF12 agonist: -3; DAX1 inh-2: 0; ssDAF12 agonist: -1

How did Nc1c(C(=O)Nc2ccc3c(c2)OCCO3)nnn1Cc1cccc(Br)c1 do in these assays?
DAX1 inh-1: 9.3*; hgDAF-12 ag: 3; hcDAF12 agonist: 3; DAX1 inh-2: 4; ssDAF12 agonist: -1; DAX1 conf: 9.0*; SF1 mutant ctr: 5.9*

How did CCCCC(=O)N1CCN(c2nc3ccc(F)cc3s2)CC1 do in these assays?
DAX1 inh-1: 5.2*; hgDAF-12 ag: 5; hcDAF12 agonist: 2; DAX1 inh-2: 0; ssDAF12 agonist: -1; DAX1 conf: 3; SF1 mutant ctr: 3.8*

How did COc1ccc(C(=O)CCNc2ccc(F)cc2)cc1 do in these assays?
DAX1 inh-1: 1; hgDAF-12 ag: 2; hcDAF12 agonist: 1; DAX1 inh-2: 5.2*; ssDAF12 agonist: -1

How did COc1ccc(COC(=O)c2cc([N+](=O)[O-])ccc2N2CCOCC2)cc1F do in these assays?
DAX1 inh-1: 4.5*; hgDAF-12 ag: -5; hcDAF12 agonist: -1; DAX1 inh-2: -2; ssDAF12 agonist: -1; DAX1 conf: 13*; SF1 mutant ctr: -7

How did Cn1nc(-c2ccc(Cl)cc2)c2cc(C(=O)NCCCN3CCOCC3)sc21 do in these assays?
DAX1 inh-2: 3

How did COC(=O)[C@]1(C)N[C@H](CN(C)C(C)=O)[C@@H]2C(=O)N(Cc3ccccc3)C(=O)[C@@H]21 do in these assays?
DAX1 inh-1: 0; hgDAF-12 ag: -1; hcDAF12 agonist: 0; DAX1 inh-2: 0; ssDAF12 agonist: 3.7*

Results for Cc1cccc(-n2ncc3c(Nc4ccc(F)cc4)ncnc32)c1 ?
DAX1 inh-1: 2; hgDAF-12 ag: 5; hcDAF12 agonist: -2; DAX1 inh-2: 1; ssDAF12 agonist: -1

How did O=C(NNC(=S)Nc1ccccc1Cl)c1ccccc1Br do in these assays?
DAX1 inh-1: 15*; hgDAF-12 ag: 11*; hcDAF12 agonist: 4; DAX1 inh-2: 1; ssDAF12 agonist: 0; DAX1 conf: 12*; SF1 mutant ctr: 6.1*

Results for CN(C)CCCN=Cc1c(-c2ccccc2)[nH]n(-c2nc3ccccc3s2)c1=O ?
DAX1 inh-1: 0; hgDAF-12 ag: 1; hcDAF12 agonist: -4; DAX1 inh-2: 0; ssDAF12 agonist: -2

Results for CCc1ccc(OCC(=O)NC2CCCCC2)c(Br)c1 ?
DAX1 inh-1: 6.9*; hgDAF-12 ag: 9; hcDAF12 agonist: 4; DAX1 inh-2: 1; ssDAF12 agonist: 0; DAX1 conf: 6.9*; SF1 mutant ctr: 4.4*

How did O=C(c1ccc([N+](=O)[O-])cc1)N1CCSC1c1ccccc1Cl (stereo not drawn) do in these assays?
DAX1 inh-1: 1; hgDAF-12 ag: -1; hcDAF12 agonist: 1; DAX1 inh-2: 1; ssDAF12 agonist: -2
